Results on 48 compounds are retold here after PubChem BioAssay AID2685 (National Center for Advancing Translational Sciences (NCATS), 2010).

Several values for one entry are separate records, joined by “and”; a condition that tells them apart may be missing. Equal values may be shown once. Out of some 320,000 compounds screened, about 2,100 (0.66%) were called active. About 53% were inconclusive and are not listed. Calls come from the whole dose curve; as a rule, active = well fitted inhibition curve with a large enough effect in the signal ratio, with a control signal flat (not every such curve was filed as active); inconclusive = small, poorly fitted or top-dose-only effect, or effect the other way, or a change in a side signal; inactive = flat fitted curve, though single readings scatter; the % refers to the signal ratio. Shown is part of a subset that was picked to be rich in actives.
Potency is the fitted concentration of half-maximal effect.

This assay can be described thus: qHTS Assay for Lipid Storage Modulators in Drosophila S3 Cells.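 For cell number change: cells counted by Cell Tracker Red CMTPX staining in the red channel.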 For lipid storage change, negative = inhibition: % is set by controls: 0 for no effect and ±100 for the full control effect. The settings on record: BODIPY lipid droplet fluorescence, 18-24 h, cells fed with added oleic acid; cell number change: measured here: cell count max response; series mostly up to 46.1 µM; lipid storage change, negative = inhibition: at the top concentration. In short, it runs like this: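 Drosophila S3 cells loaded with oleic acid (400 uM, as added) and compounds at several concentrations; lipid droplets imaged by 488-nm laser-scanning cytometry, 500–530 nm intensity and object ratio to cell channel. Percent activity normalized to 20 uM Triacsin C.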
On to `Cc1ccccc1OCC1CNC(=O)O1` (stereo unspecified), for which the “lipid storage change, negative = inhibition” value is 1.82% (inactive) and the cell number change was 6.67%.

On to `O=C1CC(c2ccco2)CC(O)=C1C=Nc1ccccc1-c1ccccc1` (stereo unspecified), for which the “lipid storage change, negative = inhibition” value was 2.69% (inactive) and the cell number change was 5.01%.

With `C[C@H](NC(=O)c1nc[nH]c1C(=O)N[C@@H](Cc1ccccc1)C(=O)OC(C)(C)C)C(=O)OC(C)(C)C`, the “lipid storage change, negative = inhibition” value is 16% (inactive) and the cell number change is 1.8%.

In the case of `C1CCC(Nc2nc3nonc3nc2N2CCSCC2)C1`, the “lipid storage change, negative = inhibition” value is 1.7% (inactive) and the cell number change was -7.42%.

Take `COc1ccc(CNC(=S)Nc2ccccc2)cc1Cl`: the “lipid storage change, negative = inhibition” value was 7.81% (inactive) and the cell number change came out at 0.106%.

In the case of `CCN(CC)CCCNC(=O)C1CCCN(c2nnc(N3CCCC3=O)s2)C1` (stereo unspecified), the Potency was 25.9 µM (active) and the cell number change was -17%.

As for `O=C(N/N=C/c1ccc([N+](=O)[O-])s1)c1ccccc1`, the call was inactive.

As for `Cc1ccc(S(=O)(=O)CNC(=O)c2ccccc2)cc1`, the result was inactive and the cell number change came out at 10%.

Regarding `CN(CC(O)COc1ccc2ccccc2c1)C1CCCCC1` (stereo unspecified), the “lipid storage change, negative = inhibition” value is -12.6% (inactive) and the cell number change was -0.529%.

On to `CCNS(=O)(=O)c1ccc(C(=O)OCc2cc(=O)oc3cc(OC)ccc23)cc1`, for which the call was inactive and the cell number change stood at 12.6%.

Consider `CC(C)C[C@@H](CSc1ccc(Br)cc1)N1CCN(C)CCC1=O`, for which the “lipid storage change, negative = inhibition” value was 14.2% (inactive) and the cell number change is -4.06%.

As for `Cc1cccc(NC(=O)CCNC(=O)c2ccccc2Cl)n1`, the “lipid storage change, negative = inhibition” value is 12.1% (inactive).

Regarding `Cc1onc(-c2ccncc2)c1C(=O)O`, the Potency was 20.6 µM (active) and the cell number change was -5.32%.

In the case of `Nc1cc([N+](=O)[O-])ccc1O`, the Potency was 9.2 µM (active) and the cell number change was determined as -17.1%.

As for `O=C(O)c1cccnc1NC1CCCC1`, the Potency is 20.6 µM (active) and the cell number change was -16%.

As to `CNC(=O)C(=O)Nc1nc(C23CC4CC(CC(C4)C2)C3)cs1`, the “lipid storage change, negative = inhibition” value is 0.543% (inactive).

On to `COc1ccc(/C=C(/C#N)C(=O)NC2CCCCC2)cc1Br`, for which the outcome was inactive and the cell number change amounted to -11.6%.

`Cc1cc(NC(=O)c2ccc([N+](=O)[O-])cc2)no1`: the Potency was 0.58 µM (active) and the cell number change worked out at -11.8%.

In the case of `COc1ccc(OC)c(NC(=O)CCN2CCN(Cc3ccccc3)CC2)c1`, the “lipid storage change, negative = inhibition” value was 16.5% (inactive) and the cell number change is -0.977%.

Turning to `OC1(c2ccccc2)CCN(Cc2ccccc2)C2CCCCC21` (stereo unspecified), the “lipid storage change, negative = inhibition” value is -16.4% (inactive) and the cell number change was -0.282%.

Consider `COCC(=O)Nc1cc(=O)n(C)c(=O)n1C`, for which the outcome was inactive.

For the compound `CCC(=O)Nc1ccc(S(=O)(=O)c2ccc(NC(=O)CC)cc2)cc1`, the Potency was 10.3 µM (active) and the cell number change was 0.0647%.

Turning to `O=S(=O)(Nc1ccc(N2CCCCC2)cc1)c1ccccc1F`, the “lipid storage change, negative = inhibition” value is -8.36% (inactive) and the cell number change stood at -15.7%.

On to `CN(C(=O)c1cccc(NC(=O)c2ccco2)c1)c1ccccc1`, for which the “lipid storage change, negative = inhibition” value is 27% (inactive) and the cell number change was 8.03%.

Consider `C[C@@H]1C=CC(=O)O[C@@H]1c1ccc(C(F)(F)F)cc1`, for which the “lipid storage change, negative = inhibition” value was 16.1% (inactive) and the cell number change was determined as 9.88%.

As for `COc1ccc(C(C(=O)NC2CCCC2)N(C(=O)c2ccco2)c2ccc3c(c2)OCO3)cc1OC` (stereo unspecified), the “lipid storage change, negative = inhibition” value was 17.5% (inactive).

As for `COc1ccc(OC)c(C2=NOC(C(=O)NCc3cccs3)C2)c1` (stereo unspecified), the “lipid storage change, negative = inhibition” value was -0.872% (inactive) and the cell number change was 19.5%.

Take `O=C(c1cccc2ccccc12)N1CCCCC1`: the Potency was 8.2 µM (active) and the cell number change came out at -5.25%.

In the case of `CCOC(=O)c1cc(C)n(-c2ccccc2)c1C`, the “lipid storage change, negative = inhibition” value was 3.49% (inactive).

For the compound `Nc1cc(N)nc(SCCN2CCCCC2)n1`, the Potency was 0.0184 µM (active) and the cell number change is 3.17%.

As to `CC(=O)NC(c1cccs1)c1cc(F)c2cccnc2c1O` (stereo unspecified), the Potency is 8.4% and -17.4%.

As to `Cc1ccc(S(=O)(=O)N(CC(=O)N2CCC(C)CC2)c2cccc(C)c2)cc1`, the compound was classed as inactive.

For `CN1CCN(c2ccc(CNS(=O)(=O)Cc3ccc(Cl)cc3)cc2)CC1`, the “lipid storage change, negative = inhibition” value was -7.74% (inactive) and the cell number change is -12.5%.

Take `COc1ccc(CC(=O)Nc2ccc(/C(C)=N\NC(=O)c3ccc(Br)o3)cc2)cc1`: the “lipid storage change, negative = inhibition” value was -18.3% (inactive) and the cell number change is 2.49%.

Regarding `COc1ccc2[nH]c(C(=O)O)c(CCN3C(=O)c4ccc(C(=O)O)cc4C3=O)c2c1`, the result was inactive.

On to `CCC(C)Nc1cc(C)c(C#N)c2nc3ccccc3n12` (stereo unspecified), for which the “lipid storage change, negative = inhibition” value was 6.81% (inactive) and the cell number change came out at 5.52%.

For `Cc1noc(C)c1CCC(=O)NC1CCCN(Cc2ccc(CC(C)C)cc2)C1` (stereo unspecified), the call was inactive.

Regarding `O=C(NC1CCOC1)c1ccc(OC2CCN(CCc3ccccc3)CC2)cc1` (stereo unspecified), the “lipid storage change, negative = inhibition” value was -5.98% (inactive) and the cell number change is -24%.

On to `CN(CC(=O)OCC(N)=O)S(=O)(=O)c1ccc(Cl)cc1`, for which the “lipid storage change, negative = inhibition” value is 11.6% (inactive) and the cell number change was determined as -16.4%.

As for `COC(=O)c1ccccc1NC(=O)CSc1nc(O)cc(=O)n1C1CCCC1`, the “lipid storage change, negative = inhibition” value is 19.2% (inactive) and the cell number change stood at 6.94%.

For `COC(CNC(=O)CN1CCN(Cc2ccc(F)cc2Cl)C1=O)OC`, the “lipid storage change, negative = inhibition” value was 14.7% (inactive) and the cell number change was -2.41%.

As to `COc1cccc(/C=N/NC(=O)c2nc(-c3ccccc3)cc(-c3ccccc3)n2)c1O`, the “lipid storage change, negative = inhibition” value was 5.35% (inactive) and the cell number change is -7.98%.

On to `Cc1cccc2cc(COC(=O)C3CCCCC3)c(=O)[nH]c12`, for which the “lipid storage change, negative = inhibition” value was 22.2% (inactive) and the cell number change is 10.5%.

For `COC(=O)CNC(=O)C(NC(=O)c1ccc(Cl)cc1)C(C)C` (stereo unspecified), the Potency was 25.9 µM (active) and the cell number change is 12.5%.

Regarding `COc1ccc(NS(=O)(=O)CC23CCC(CC2=O)C3(C)C)cc1` (stereo unspecified), the “lipid storage change, negative = inhibition” value is -15.4% (inactive) and the cell number change came to 6.22%.

On to `COc1cccc(NC(=O)CN2C(=O)NC(C)(CCC(C)C)C2=O)c1` (stereo unspecified), for which the “lipid storage change, negative = inhibition” value is 16.3% (inactive) and the cell number change stood at 17.1%.

For the compound `O=C(NCC(F)(F)F)Nc1nnc(C(F)(F)F)s1`, the “lipid storage change, negative = inhibition” value was 0.908% (inactive) and the cell number change is 0.475%.

Turning to `O=C(COC(=O)c1ccccn1)Nc1c(Cl)cccc1Cl`, the Potency is 16.4 µM (active) and the cell number change turned out to be -5.33%.
